High-throughput results deposited in PubChem BioAssay by National Center for Advancing Translational Sciences (NCATS).
TDP1 cell noCPT = qHTS for Inhibitors of human tyrosyl-DNA phosphodiesterase 1 (TDP1): qHTS in cells in absence of CPT | AID 686978, 2013 | Potency, µM (titrated, usually from 46.2 µM), usual class: inhibitors | hit rate 15% among 420,000 | DT40 Tdp1-/- hTDP1 cells, no CPT, ATP luminescence, 48 h; note: nearly all actives have a fitted effect of over 55% in size
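Chicken DT40 Tdp1-/- cells stably complemented with human TDP1 were seeded at 400 cells/well with DMSO in place of 20 nM camptothecin. After compound pinning, cells grew at least 48 hr at 37 °C; viability read by CellTiter-Glo luminescence.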
DT40 TDP1 CPT = qHTS for Inhibitors of human tyrosyl-DNA phosphodiesterase 1 (TDP1): qHTS in cells in presence of CPT. Potency, µM (doses to about 46.2 µM), actives largely listed as inhibitors. chicken DT40 Tdp1-/-;hTDP1 cells + 20 nM CPT, ATP luminescence, 48 h. hit rate 12% among 420,000; note: nearly all actives have a fitted effect of over 55% in size
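Cell growth measured by CellTiter-Glo luminescence after a minimum 48 h, 37 C compound exposure with 20 nM CPT in Tdp1-knockout DT40 cells stably expressing hTDP1, seeded 400/well; qHTS titration format.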
RORgamma inh = qHTS for inhibitors of ROR gamma transcriptional activity | Drosophila S2 Gal4-RORgamma UAS-luciferase reporter, 20 h | Nuclear receptor ROR-gamma (Mus musculus), P51450 | Potency, µM (titrated, usually from 53.6 µM), usual class: inhibitors | hit rate 5.4% among 310,000; note: nearly all actives have a fitted effect of over 60% in size
Target sequence (P51450 whole entry, looked up, the tested form may be a part): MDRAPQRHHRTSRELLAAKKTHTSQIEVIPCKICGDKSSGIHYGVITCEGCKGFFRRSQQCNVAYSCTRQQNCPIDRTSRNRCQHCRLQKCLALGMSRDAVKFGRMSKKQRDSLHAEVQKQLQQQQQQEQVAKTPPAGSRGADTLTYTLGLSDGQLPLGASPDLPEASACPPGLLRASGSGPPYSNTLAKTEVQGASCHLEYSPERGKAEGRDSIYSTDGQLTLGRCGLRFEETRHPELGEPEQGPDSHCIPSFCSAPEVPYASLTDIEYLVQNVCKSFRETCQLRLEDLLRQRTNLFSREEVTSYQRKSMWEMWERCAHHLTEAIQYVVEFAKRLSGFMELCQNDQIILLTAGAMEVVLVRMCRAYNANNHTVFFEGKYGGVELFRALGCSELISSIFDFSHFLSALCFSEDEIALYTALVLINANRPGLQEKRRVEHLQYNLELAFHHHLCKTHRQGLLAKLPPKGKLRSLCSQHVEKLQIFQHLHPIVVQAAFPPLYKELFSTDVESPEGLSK
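Luciferase reporter read in Schneider cells carrying Gal4-RORγ (mouse) and UAS-Photinus luciferase; cells given compound 1 h before 700 uM copper sulfate induction, then incubated 20 h at ambient temperature.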
Gal4-VP16 FLuc = VP16 counterscreen qHTS for inhibitors of ROR gamma transcriptional activity | Drosophila S2 Gal4-VP16 UAS-luciferase, luminescence, 20 h | Potency, µM (doses to about 53.6 µM), most hits filed as inhibitors | hit rate 3.5% among 310,000 | AID 2546, 2010;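 note: Gal4-VP16 expression switched on by copper sulfate through the metallothionein promoter; nearly all actives have a fitted effect of over 50% in size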
IL-1B inflam inh = qHTS for Inhibitors of Inflammasome Signaling: IL-1-beta AlphaLISA Primary Screen | THP-1 LPS/ATP IL-1B secretion, AlphaLISA, 16 h; stronger effect = lower value | activity change, % at 57.5 µM | hit rate 4.7% among 360,000 | AID 743279, 2014; in the data active = activity change below about -50%; inconclusive = mostly about -30% to -49%
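THP-1 cells pretreated 1 hr with compounds (up to 57.5 uM final), then stimulated with LPS (250 ng/mL final) plus ATP (1.25 mM final); secreted IL-1B measured by AlphaLISA after 16 hr, decreased signal indicating inhibition.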
ELG1 DNA repair = qHTS screen for small molecules that inhibit ELG1-dependent DNA repair in human embryonic kidney (HEK293T) cells expressing luciferase-tagged ELG1. HEK293T ELG1-luciferase reporter, luminescence, 16 h; DNA damage induced by 5-fluorouridine. Potency, µM (doses to about 46.1 µM), most hits filed as inhibitors. hit rate 2.3% among 330,000; note: nearly all actives have a fitted effect of over 55% in size
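Overnight (16 hr) co-exposure of 2,000 cells/well to 5-fluorouridine and compound at 37 °C preceded detection. Luciferase was quantified via ONE-Glo luminescence; loss of signal denotes inhibition.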
Large screens that a line does not name were inactive. In the library only some 21% were active in any assay of this set; here they are far more common. Unless noted, calls come from the whole dose curve; as a rule, active = well fitted curve in the direction sought with a large enough effect; inconclusive = small, poorly fitted or top-dose-only effect, or another doubt; inactive = no such curve, though single readings can be large; an effect the other way counts as inactive or inconclusive.

COc1ccc(C2CC(c3ccccc3)Oc3cc(C)c(Cl)c(C)c32)cc1 (centres undefined)	none (no result: TDP1 cell noCPT, DT40 TDP1 CPT, IL-1B inflam inh, ELG1 DNA repair)
Cc1cccc(N2C(=O)CC(SC(=Nc3ccccc3)Nc3ccccc3)C2=O)c1 (centres undefined)	TDP1 cell noCPT inconclusive, DT40 TDP1 CPT inconclusive
CC1(C(=O)NS(=O)(=O)c2ccccc2)CCN1C(=O)COc1ccc(Cl)cc1 (centres undefined)	none (no result: RORgamma inh, Gal4-VP16 FLuc, ELG1 DNA repair)
Cc1ccc(C)c(CN2CCC(CNC(=O)Nc3ccc(F)c(Cl)c3)CC2)c1	TDP1 cell noCPT inconclusive, DT40 TDP1 CPT 29µM, IL-1B inflam inh -92
CCOC(=O)C1=C(C)NC(=S)NC1c1ccsc1 (centres undefined)	RORgamma inh 11.2µM, Gal4-VP16 FLuc inconclusive, ELG1 DNA repair inconclusive
CCCc1ccc(-c2ccc(/C=C/C(=O)O)cc2)nc1	RORgamma inh 0.16µM, Gal4-VP16 FLuc inconclusive, ELG1 DNA repair inconclusive
COc1cccc(NC(=O)C(Cc2ccccc2)n2cccc2)c1 (centres undefined)	IL-1B inflam inh -73
O=S(=O)(c1ccccc1)N1CCC[C@@]2(CCN(c3ccccc3)C2)C1	TDP1 cell noCPT inconclusive, DT40 TDP1 CPT inconclusive (no result: IL-1B inflam inh, ELG1 DNA repair)
CCS(=O)(=O)c1ccc(O)c(NC(=O)c2cc(-c3ccccn3)nc3ccccc23)c1	TDP1 cell noCPT inconclusive, DT40 TDP1 CPT inconclusive, ELG1 DNA repair inconclusive (no result: RORgamma inh, Gal4-VP16 FLuc)
Cc1c(C(=O)NCC2CCCO2)sc2nc(-c3ccc(F)cc3)cn12 (centres undefined)	TDP1 cell noCPT inconclusive, DT40 TDP1 CPT 15µM, RORgamma inh inconclusive
CC(C)C1S/C(=N/N=C/c2ccco2)NC1=O (centres undefined)	RORgamma inh 0.2µM, Gal4-VP16 FLuc 3.2µM
O=[N+]([O-])c1ccc(C2=NN(CCO)C(=Nc3ccc(OC(F)(F)F)cc3)SC2)cc1	TDP1 cell noCPT 21µM, DT40 TDP1 CPT 18µM, RORgamma inh inconclusive, IL-1B inflam inh -63
COc1cc(Cl)c(C)cc1N1C(=O)[C@@H]2C[C@H]1CN2Cc1ccccn1	none (no result: RORgamma inh, Gal4-VP16 FLuc, IL-1B inflam inh, ELG1 DNA repair)
CCOC(=O)[C@]12CCCC=C1N(Cc1ccccc1)C(=O)[C@H](CC(=O)NCc1ccccc1)C2	TDP1 cell noCPT inconclusive, DT40 TDP1 CPT inconclusive (no result: RORgamma inh, Gal4-VP16 FLuc, ELG1 DNA repair)
Cc1ccc(/C=C2/SC(=S)N(CCCC(=O)Nc3cc([N+](=O)[O-])ccc3O)C2=O)cc1	RORgamma inh 7.9µM, Gal4-VP16 FLuc inconclusive
Cc1ccc(-n2ncc(C(=O)NCc3ccc4c(c3)OCO4)c2NC(=O)c2ccco2)cc1C	none
CN1CCN(c2ccc(NC(=O)c3ccc(-c4ccc(Cl)cc4)o3)cc2)CC1	TDP1 cell noCPT 21µM, DT40 TDP1 CPT 16µM, Gal4-VP16 FLuc inconclusive, IL-1B inflam inh -99, ELG1 DNA repair inconclusive
Cc1ccc(NC(=O)NCC2CCN(Cc3cc(C)ccc3Cl)CC2)c(C)c1	TDP1 cell noCPT inconclusive, DT40 TDP1 CPT inconclusive
c1ccc(-c2nnc(CN3CCN(c4ccccn4)CC3)o2)cc1	none (no result: RORgamma inh, Gal4-VP16 FLuc, IL-1B inflam inh, ELG1 DNA repair)
Fc1ccc(-n2cc(CNCCc3ccccn3)c(-c3ccccc3Cl)n2)cc1	TDP1 cell noCPT 7.3µM, DT40 TDP1 CPT 9.2µM, RORgamma inh inconclusive, IL-1B inflam inh -74
CC1(C)CCC[C@@]2(C)C1CC[C@@](C)(O)[C@@H]2CC[C@@](C)(O)C1CO1 (some centres undefined)	DT40 TDP1 CPT inconclusive (no result: IL-1B inflam inh, ELG1 DNA repair)
COc1cccc(C2=Nn3c(nnc3-c3cccc(OC)c3OC)SC2)c1	none (no result: TDP1 cell noCPT, DT40 TDP1 CPT, IL-1B inflam inh, ELG1 DNA repair)
COC(=O)c1ccc(OC(=O)CS(=O)c2ccccc2[N+](=O)[O-])cc1 (centres undefined)	TDP1 cell noCPT 25.9µM, DT40 TDP1 CPT inconclusive
